Source: PubChem BioAssay (National Center for Advancing Translational Sciences (NCATS))
Compounds with a hit are over-represented: about 12% of the library has one in this group of screens.
Pf growth 48h = Primary qHTS for delayed death inhibitors of the malarial parasite plastid, 48 hour incubation; P. falciparum luciferase growth in erythrocytes, 48 h; Potency, µM (series often up to 28.7 µM), for the others: at the top dose activity change, negative = inhibition, hits mostly inhibitors; actives 5.9% (n = 310,000); AID 504832, 2011; also: % is scaled to controls: 0 for no effect and ±100 for the full control effect
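A one-generation exposure of luciferase-tagged malaria parasites in RPMI 1640/Albumax erythrocyte culture, 37 C and 5% CO2. Inhibition is inferred from decreased luminescence after adding detection reagent.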
SARS PLpro yeast = qHTS of Yeast-based Assay for SARS-CoV PLP | S. cerevisiae expressing SARS-CoV PLpro, growth rescue | Potency, µM (highest dose often 32.9 µM), without a hit: top-dose activity, positive = growth rescue, usual class: activators | actives 0.19% (n = 330,000); calls by dose curve; also: 0% is about no effect; nearly all actives have a fitted effect of over 55% in size
Pf growth 96h = Primary qHTS for delayed death inhibitors of the malarial parasite plastid, 96 hour incubation | P. falciparum luciferase reporter growth, 96 h | AID 504834, 2011 | Potency, µM (top dose mostly 28.7 µM), inactives show top-dose activity change, negative = inhibition, most hits filed as inhibitors | actives 6.9% (n = 320,000); also: % is scaled to controls: 0 for no effect and ±100 for the full control effect
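P. falciparum expressing integrated firefly luciferase, in erythrocytes at 2% hematocrit, 0.05% parasitemia, incubated with compounds 96 h at 37 C, 5% CO2. Growth inhibition read as loss of luminescence; two-generation exposure targets delayed-death apicoplast inhibitors.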
AmpC detergent = qHTS Inhibitors of AmpC Beta-Lactamase (assay with detergent); P00811; AmpC hydrolysis of nitrocefin, absorbance 480 nm, 0.01% Triton; Potency, µM (doses to about 114 µM), inactives show top-dose activity change, negative = inhibition, most hits filed as inhibitors; actives 0.041% (n = 370,000);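 also: 0% = no-compound wells and -100% = no-enzyme wells; nearly all actives have a fitted effect of over 25% in size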
Target sequence (P00811 whole entry, looked up): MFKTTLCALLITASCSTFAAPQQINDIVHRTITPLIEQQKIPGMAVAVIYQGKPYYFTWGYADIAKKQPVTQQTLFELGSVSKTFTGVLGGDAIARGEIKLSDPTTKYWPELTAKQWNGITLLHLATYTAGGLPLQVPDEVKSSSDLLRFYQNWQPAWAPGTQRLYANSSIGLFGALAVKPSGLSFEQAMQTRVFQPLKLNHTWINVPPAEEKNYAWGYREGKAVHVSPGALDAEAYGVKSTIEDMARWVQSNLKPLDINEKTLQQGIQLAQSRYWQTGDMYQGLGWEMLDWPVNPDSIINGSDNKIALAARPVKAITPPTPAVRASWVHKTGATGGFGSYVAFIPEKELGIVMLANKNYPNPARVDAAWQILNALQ
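20 mM phosphate pH 7.0 + 0.01% (detergent screen) or 0.0001% Triton X-100; 5.3 nM AmpC reagent; cpd preinc 15 min RT; nitrocefin (800 uM stock) to start; A480 q20 s × 4 min; Activity was normalised to no-enzyme and no-compound control wells.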
AmpC inh no detg = qHTS Inhibitors of AmpC Beta-Lactamase (assay without detergent) | actives 0.52% (n = 330,000) | AmpC nitrocefin hydrolysis, absorbance 480 nm, 0.0001% Triton | Potency, µM (series often up to 57.1 µM), without a hit: at the top dose activity change, negative = inhibition, hits mostly inhibitors;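 also: plate controls were no compound for no effect and no enzyme for full effect; nearly all actives have a fitted effect of over 20% in size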
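20 mM phosphate pH 7.0 + 0.01% (detergent screen) or 0.0001% Triton X-100; 5.3 nM AmpC reagent; cpd preinc 15 min RT; nitrocefin (800 uM stock) to start; A480 q20 s × 4 min; Activity was normalised to no-enzyme and no-compound control wells.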
Sm TGR inh = qHTS Assay for the Inhibitors of Schistosoma Mansoni Peroxiredoxins; Schistosoma mansoni thioredoxin glutathione reductase (TGR), Q962Y6; purified TGR, DTNB reduction, TNB absorbance 405 nm; Potency, µM (titrated, usually from 114 µM), for inactives: top-dose activity change, negative = inhibition, usual class: inhibitors; actives 3% (n = 360,000); AID 485364, 2010; also: % is scaled to controls: 0 for no effect and ±100 for the full control effect; nearly all actives have a fitted effect of over 60% in size
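First, TGR (20 nM dispensed) and NADPH were mixed with compound. Second, a 15 min room-temperature incubation followed. Third, further NADPH and then DTNB were added to start the reaction. Finally, TNB absorbance was monitored kinetically.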
Starred values were filed as active, the others as inactive; ? = inconclusive; . = no result given; [ ] = dose if it differs, or a comment. Unless noted, calls follow the shape of the dose curve; as a rule, active = well fitted curve in the direction sought with a large enough effect; inconclusive = small, poorly fitted or top-dose-only effect, or another doubt; inactive = no such curve, though single readings can be large; an effect the other way counts as inactive or inconclusive. Potency is read from the fitted curve at half-maximal effect.

SMILES | Pf growth 48h | SARS PLpro yeast | Pf growth 96h | AmpC detergent | AmpC inh no detg | Sm TGR inh
OC(C#Cc1ccccn1)c1cccs1 (centres undefined) | 10µM* | -2% | -13% | 7% | 0% | 1.4µM*
COC(=O)c1[nH]c2cc(C)ccc2c1NC(=O)CN1CCN(C(=O)c2ccco2)CC1 | ? | 12% | 3.3µM* | 3% | 27% | ?
COc1ccc(OC)c(S(=O)(=O)Nc2ccc(CC(=O)O)cc2)c1 | 5% | -5% | 13µM* | -10% | -23% | -3%
CC1CCCCN1Cc1ccc(N)cc1 (centres undefined) | -7% | 12% | 0.1µM* | -1% | 170% | 0%
Cc1ccc(S(=O)(=O)N2CCN(C(=O)CSc3nnc(-c4ccco4)o3)CC2)cc1 | . | -1% | 10µM* | -7% | -3% | 3%[11.4 µM]
CCOC(=O)c1cc(C)n(CCc2cnc[nH]2)c1C | 13µM* | 7% | ? | -11% | 26% | -4%
Cc1c(NS(=O)(=O)c2ccc(N(C)C3CCCCC3)c([N+](=O)[O-])c2)c(=O)n(-c2ccccc2)n1C | ? | -17% | 10µM* | -4% | -14% | -13%
C/C(COc1ccccc1)=N\NC(=O)c1nnn(-c2nonc2N)c1CSc1ccccc1 | 12% | -3% | 2% | 4% | -40% | -3%
CCCC(=O)NCCCc1nc2ccccc2n1C(C)C | -5% | -4% | 0% | ? | 9% | 6%
Clc1ccc(C[n+]2cc(-c3ccccc3)n3c2CCCCC3)c(Cl)c1 | 0.74µM* | 0% | 2.6µM* | -1% | 49% | 7%
CC(C)C[C@H](NC(=O)c1nc[nH]c1C(=O)NC1CCN(C(=O)OC(C)(C)C)CC1)C(=O)OC(C)(C)C | 1.5µM* | -1% | 2.3µM* | 5% | 262% | -33%
CCOc1ccc(N2CSC3=C(C#N)C(c4ccco4)CC(=O)N3C2)cc1 (centres undefined) | . | 4% | ? | 2% | -29% | 25µM*
C/C(=N\S(=O)(=O)c1ccc(C)cc1)N1CCCCC1 | 1% | -1% | 12µM* | 1% | -17% | -2%[57.1 µM]
Clc1ccc(-n2c(SCc3nc4ccccc4[nH]3)nnc2-c2ccncc2)cc1 | 22% | 5% | 46% | -10% | -9% | 7%
O=C(CCSc1ccccc1)Nc1nnc(-c2cccs2)o1 | 20% | 2% | 32% | 5% | -19% | 28µM*
O=C(Nc1cccnc1)Nc1cccc(F)c1 | 6% | -4% | ? | 5% | -30% | -20%
O=C(CCCN1C(=O)C(c2ccccc2)Oc2cccnc21)Nc1cccc(F)c1 (centres undefined) | 10µM* | 0% | ? | 1% | -6% | -17%
CCOc1cc(/C=N/NC(N)=S)cc(Br)c1OCc1ccccc1C | 13µM* | -1% | . | -3% | -11% | -11%
COc1ccc(NC(=O)Cc2coc3cc(C)ccc23)cc1S(=O)(=O)N1CCOCC1 | -8% | -13% | 70% | -1% | 33% | -3%
O=C(Nc1nnc(-c2ccc3c(c2)CCCC3)o1)c1c(F)cccc1F | 115% | -11% | 189% | -1% | -34% | 10%
Cc1oc2c(CN3CCCCC3)c(O)ccc2c(=O)c1-c1ccc(Cl)cc1 | 1.7µM* | 2% | ? | ? | -27% | 3%
CCOc1ccccc1NC(=O)CSc1nc2ccccc2nc1Cc1ccc(C)cc1 | . | . | . | -3% | . | 4%
Cc1cccc(NS(=O)(=O)c2ccc3c(c2)OCC(C(=O)N2CCCC2)O3)c1C (centres undefined) | . | . | . | -7% | . | 1%
O=C(NCc1ccc(F)cc1Cl)c1cc(=O)[nH]c2ccc(S(=O)(=O)N3CCCCC3)cc12 | . | . | . | -9% | . | 4%
CN(C)c1ccc(/C=N/NC(=O)C(=O)/C=C2\NC3(CCCC3)Cc3ccccc32)cc1 | ? | -1% | 2.6µM* | -3% | -26% | -1%
SMILES | Pf growth 48h | SARS PLpro yeast | Pf growth 96h | AmpC detergent | AmpC inh no detg | Sm TGR inh
O=C(c1ccccc1)n1nnc2ccccc21 | 21% | . | 26% | 0% | . | 16µM*
CCOc1ccccc1-n1c(SCC(=O)NC(C)(C)C)nnc1-c1ccoc1C | 13µM* | -5% | ? | -13% | 61% | -8%
CCC(C)NC(=O)c1cn(CC)c2cc(N3CCN(C)CC3)c(F)cc2c1=O (centres undefined) | ? | 1% | -22% | -6% | 84% | -6%
Cc1ccc(N=C2NC(=O)/C(=C/c3cccn3C)S2)c(C)c1 | ? | -1% | 12µM* | 7% | -2% | 9%
COc1ccc(CN2C(=O)C(NC(=O)c3ccccc3C)(C(F)(F)F)N=C2c2ccccc2)cc1 (centres undefined) | . | . | . | -4% | . | -3%
O=C(CCNC(=O)c1ccc(Cl)cc1)NCC(c1ccco1)N1CCCCC1 (centres undefined) | ? | -6% | 4.7µM* | -8% | -1% | -18%
CC(C)C(NC(=O)c1ccccc1)C(=O)OCn1nnc2ccccc2c1=O (centres undefined) | -11% | 2% | 10% | -7% | -26% | -15%
CC(=O)c1sc2c(c1N)c(=O)[nH]c(=O)n2-c1ccccc1 | ? | 2% | 9% | 0% | -3% | -5%
CCN(c1ccccc1)S(=O)(=O)c1ccc(Cl)c(NC(=O)CSc2nncs2)c1 | 2% | -6% | ? | -9% | -26% | -8%
COc1ccccc1CNC(=O)c1ccc(-c2ccccc2Cl)o1 | -25% | -30% | 10µM* | ? | -14% | ?
